In PubChem BioAssay AID1159580 (chemical genetic matrix, 2015):
Hit rate of the full screen: of about 5,500 compounds, about 2,000 (36%) were called active. Inconclusive results (about 18%) are left out. Rule as the data show it: active = normalized growth mostly below about 0.91 (no sharp cut-off); inconclusive = no clear call, values can overlap the other calls; inactive = mostly above about 0.92. Some of the results follow.

Test: chemical genetic growth profiling, strain panel (AID 1159580);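 also: tested at 20 µM; growth read once vehicle control cultures reached saturation at 30 °C; 1 = growth at the plate median or of vehicle wells; lower values mean less growth of the strain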
Conditions: growth OD
[1] = S. cerevisiae deletion strains, locus YDR150W, strain NUM1, active compounds read low
[2] = S. cerevisiae deletion strains, locus YNL322C, strain KRE1, active compounds read low
[3] = S. cerevisiae deletion strains, locus YPL241C, strain CIN2, active compounds read low

Measured: normalized growth

O=C(O)/C=C1\CCCc2ccccc2C1O (stereo unspecified)
inactive: S. cerevisiae deletion strains, locus YAL013W, strain DEP1, active compounds read low 1.01 | S. cerevisiae deletion strains, locus YBR021W, strain FUR4, active compounds read low 1.01 | S. cerevisiae deletion strains, locus YBR229C, strain ROT2, active compounds read low 0.965 | S. cerevisiae deletion strains, locus YCL029C, strain bik1, active compounds read low 0.982 | S. cerevisiae deletion strains, locus YDL035C, strain GPR1, active compounds read low 0.993 | S. cerevisiae deletion strains, locus YDL074C, strain BRE1, active compounds read low 0.96 | S. cerevisiae deletion strains, locus YDL101C, strain DUN1, active compounds read low 0.988 | S. cerevisiae deletion strains, locus YDL134C, strain PPH21, active compounds read low 0.992 | S. cerevisiae deletion strains, locus YDL185W, strain tfp1, active compounds read low 0.945 | S. cerevisiae deletion strains, locus YDL192W, strain arf1, active compounds read low 0.977 | S. cerevisiae deletion strains, locus YDR101C, strain arx1, active compounds read low 0.993 | [1] 0.991 | S. cerevisiae deletion strains, locus YDR162C, strain NBP2, active compounds read low 0.987 | S. cerevisiae deletion strains, locus YDR318W, strain mcm21, active compounds read low 0.985 | S. cerevisiae deletion strains, locus YDR388W, active compounds read low 0.989 | S. cerevisiae deletion strains, locus YDR502C, strain sam2, active compounds read low 0.976 | S. cerevisiae deletion strains, locus YEL061C, strain CIN8, active compounds read low 0.995 | S. cerevisiae deletion strains, locus YER110C, active compounds read low 0.982 | S. cerevisiae deletion strains, locus YER155C, strain BEM2, active compounds read low 1.01 | S. cerevisiae deletion strains, locus YER167W, strain BCK2, active compounds read low 0.998 | S. cerevisiae deletion strains, locus YGL078C, strain dbp3, active compounds read low 0.992 | S. cerevisiae deletion strains, locus YGL086W, strain mad1, active compounds read low 0.991 | S. cerevisiae deletion strains, locus YGL248W, strain PDE1, active compounds read low 0.979 | S. cerevisiae deletion strains, locus YGR078C, strain PAC10, active compounds read low 1 | S. cerevisiae deletion strains, locus YGR135W, strain pre9, active compounds read low 0.98 | S. cerevisiae deletion strains, locus YGR229C, strain SMI1, active compounds read low 0.997 | S. cerevisiae deletion strains, locus YGR252W, strain gcn5, active compounds read low 0.962 | S. cerevisiae deletion strains, locus YHR030C, strain SLT2, active compounds read low 1.01 | S. cerevisiae deletion strains, locus YHR079C, strain IRE1 (second series), active compounds read low 0.992 | S. cerevisiae deletion strains, locus YHR094C, strain hxt1, active compounds read low 0.984 | S. cerevisiae deletion strains, locus YHR129C, strain ARP1, active compounds read low 0.992 | S. cerevisiae deletion strains, locus YHR200W, strain rpn10, active compounds read low 0.989 | S. cerevisiae deletion strains, locus YIL066C, strain RNR3, active compounds read low 0.996 | S. cerevisiae deletion strains, locus YIL073C, strain SPO22, active compounds read low 0.974 | S. cerevisiae deletion strains, locus YIL125W, strain kgd1, active compounds read low 0.975 | S. cerevisiae deletion strains, locus YIR030C, strain dcg1, active compounds read low 0.988 | S. cerevisiae deletion strains, locus YJL095W, strain BCK1, active compounds read low 1.01 | S. cerevisiae deletion strains, locus YJL134W, strain LCB3, active compounds read low 0.986 | S. cerevisiae deletion strains, locus YJL168C, strain set2, active compounds read low 0.986 | S. cerevisiae deletion strains, locus YJL187C, strain SWE1 (second series), active compounds read low 0.99 | S. cerevisiae deletion strains, locus YJR043C, strain POL32, active compounds read low 0.998 | S. cerevisiae deletion strains, locus YJR075W, strain HOC1, active compounds read low 0.985 | S. cerevisiae deletion strains, locus YKL009W, strain mrt4, active compounds read low 0.955 | S. cerevisiae deletion strains, locus YKL068W, active compounds read low 0.981 | S. cerevisiae deletion strains, locus YKL085W, strain MDH1 (second series), active compounds read low 0.98 | S. cerevisiae deletion strains, locus YKL085W, strain MDH1, active compounds read low 0.98 | S. cerevisiae deletion strains, locus YKL190W, strain CNB1, active compounds read low 0.996 | S. cerevisiae deletion strains, locus YKR001C, strain vps1, active compounds read low 0.978 | S. cerevisiae deletion strains, locus YLR039C, strain RIC1, active compounds read low 0.944 | S. cerevisiae deletion strains, locus YLR058C, strain SHM2, active compounds read low 0.988 | S. cerevisiae deletion strains, locus YLR102C, strain apc9, active compounds read low 0.977 | S. cerevisiae deletion strains, locus YLR262C, strain YPT6, active compounds read low 0.937 | S. cerevisiae deletion strains, locus YLR268W, strain sec22, active compounds read low 0.984 | S. cerevisiae deletion strains, locus YLR330W, strain CHS5, active compounds read low 0.998 | S. cerevisiae deletion strains, locus YLR342W, strain FKS1 (second series), active compounds read low 0.983 | S. cerevisiae deletion strains, locus YLR371W, strain rom2, active compounds read low 0.975 | S. cerevisiae deletion strains, locus YLR418C, strain cdc73, active compounds read low 0.989 | S. cerevisiae deletion strains, locus YML016C, strain PPZ1, active compounds read low 0.964 | S. cerevisiae deletion strains, locus YML032C, strain rad52, active compounds read low 0.982 | S. cerevisiae deletion strains, locus YML124C, strain tub3, active compounds read low 0.992 | S. cerevisiae deletion strains, locus YMR078C, strain ctf18, active compounds read low 0.977 | S. cerevisiae deletion strains, locus YMR223W, strain ubp8, active compounds read low 0.991 | S. cerevisiae deletion strains, locus YMR263W, strain SAP30, active compounds read low 0.952 | S. cerevisiae deletion strains, locus YMR307W, strain GAS1, active compounds read low 0.991 | S. cerevisiae deletion strains, locus YNL067W, strain RPL9B, active compounds read low 0.998 | S. cerevisiae deletion strains, locus YNL128W, strain TEP1, active compounds read low 0.976 | S. cerevisiae deletion strains, locus YNL153C, strain GIM3, active compounds read low 0.998 | S. cerevisiae deletion strains, locus YNL233W, strain BNI4, active compounds read low 1.01 | S. cerevisiae deletion strains, locus YNL250W, strain rad50, active compounds read low 0.979 | S. cerevisiae deletion strains, locus YNL271C, strain bni1, active compounds read low 0.987 | S. cerevisiae deletion strains, locus YNL298W, strain CLA4, active compounds read low 0.964 | S. cerevisiae deletion strains, locus YNL307C, strain MCK1, active compounds read low 0.986 | [2] 0.986 | S. cerevisiae deletion strains, locus YNR052C, strain pop2, active compounds read low 0.989 | S. cerevisiae deletion strains, locus YOL006C, strain TOP1, active compounds read low 0.983 | S. cerevisiae deletion strains, locus YOL012C, strain htz1 0.943 | S. cerevisiae deletion strains, locus YOL147C, strain pex11, active compounds read low 0.991 | S. cerevisiae deletion strains, locus YOR061W, strain CKA2, active compounds read low 0.974 | S. cerevisiae deletion strains, locus YOR069W, strain VPS5, active compounds read low 1 | S. cerevisiae deletion strains, locus YOR136W, strain idh2, active compounds read low 0.995 | S. cerevisiae deletion strains, locus YOR144C, strain elg1, active compounds read low 0.991 | S. cerevisiae deletion strains, locus YOR184W, strain ser1, active compounds read low 0.985 | S. cerevisiae deletion strains, locus YOR316C, strain cot1, active compounds read low 0.975 | S. cerevisiae deletion strains, locus YPL055C, strain LGE1, active compounds read low 0.971 | [3] 0.997 | S. cerevisiae deletion strains, locus YPR119W, strain clb2, active compounds read low 0.995 | S. cerevisiae deletion strains, locus YPR141C, strain kar3, active compounds read low 0.964 | S. cerevisiae deletion strains, locus YPR163C, strain tif3, active compounds read low 0.99 | S. cerevisiae deletion strains, locus YPR167C, strain met16, active compounds read low 0.987 | S. cerevisiae deletion strains, strain wtn01, active compounds read low 0.98 | S. cerevisiae strains, strain wild type, active compounds read low 0.991

Nc1ncnc2c1nc(Sc1ccc(Cl)cc1)n2C1OC2COP(=O)(O)O[C@@H]2[C@@H]1O (stereo partly specified)
inactive: S. cerevisiae deletion strains, locus YAL040C, strain CLN3, active compounds read low 0.98 | [1] 0.999 | S. cerevisiae deletion strains, locus YDR363W, strain ESC2, active compounds read low 1.01 | S. cerevisiae deletion strains, locus YER002W, strain NOP16, active compounds read low 0.984 | S. cerevisiae deletion strains, locus YNL175C, strain NOP13, active compounds read low 1.01 | S. cerevisiae deletion strains, locus YNL197C, strain WHI3, active compounds read low 1.02 | S. cerevisiae deletion strains, locus YNL224C, strain SQS1, active compounds read low 0.995 | [2] 0.996 | S. cerevisiae deletion strains, locus YOR083W, strain WHI5 (second series), active compounds read low 1.02 | [3] 1
